Reference: the supplement of paper PMC6555819

These sequences were tested on VDR:RXRa (NR concentration 270 nM, RXRa partner concentration 90 nM) (assay: PBM binding z-score (relative to random genomic background probes); higher = stronger binding; sequences stand for … in GC…GCGATTGACAGCGTAGAATGAAGG).
Experimental: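 Protein-binding microarray (Agilent 4x180K custom design, double-stranded 60-nt probes: 5' GC cap, 34-nt variable region, 24-nt constant primer region; full probe sequence given). Purified or IVT nuclear receptor:RXRα heterodimers (3:1 NR:RXRα, mostly 270:90 nM) or homodimers were incubated for 1 h in PBS with 2% milk and no ligand, then detected with Alexa488 antibodies. Fluorescence from o1-orientation probes (~5 replicates averaged) was converted to z-scores against 500 random hg19 background probes. Variable regions are seed direct-repeat (DR0–DR5) sites, all their single-nucleotide variants and half-site ablations.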

**Q.** Which PBM binding z-score does the source give for CGGCCTAGGTCAGGGCCAGTATAGGAGGAACGTT here?
**A.** 0.12

**Q.** For CAAACTAGGTCACTGAGGTCAAAGTCCGTGCGTA, which PBM binding z-score is on record?
**A.** 7.99

**Q.** With GCGACTGGGGCATTAGCAGGTTACCATAACTTAA as the sequence, how does the PBM binding z-score read?
**A.** -0.196

**Q.** For CCTAGCAGGCCAATCTGGGTCACTCATGGCTTGA, which PBM binding z-score is on record?
**A.** 0.303

**Q.** ACTGTTAGTTGACTTAGGGCAACCGATACGACGC was tested. Which PBM binding z-score did it give?
**A.** 0.59

**Q.** How did the PBM binding z-score turn out when CCTACCGGGCCACGAAAGGTCATTGATTCAGTGA was run?
**A.** 4.1

**Q.** Which PBM binding z-score does the source give for CCAGATAGGTGAGAAGGTAACTCAGCCTCGATTA here?
**A.** 0.254

**Q.** Which PBM binding z-score does the source give for TCGAGTAGGTTACCTATGGGGCATTCAGCTTTCT here?
**A.** -0.0814

**Q.** How did the PBM binding z-score turn out when TCTAGCAGGCCAGAGCGTCACTCAAGAGGTACGG was run?
**A.** -0.608

**Q.** CCTAGTGGGTCAAGGTCACACACGCTATAGGTAC was tested. Which PBM binding z-score did it give?
**A.** 4.64

**Q.** Which PBM binding z-score does the source give for CATGCTAGGTCATGGTCAGCTAATCTACAGTATG here?
**A.** 1.79

**Q.** How did the PBM binding z-score turn out when CCGACTGGGGCAAAGGTTACCATCCTCAGTACGA was run?
**A.** 1.37

**Q.** Which PBM binding z-score does the source give for AATATTAGTTGACTTAGGGCAACCGATACGACGC here?
**A.** 0.46

**Q.** ATCTCTAGGTAACAAGTTCAGAGAAAGAGAGGAC was tested. Which PBM binding z-score did it give?
**A.** 2.01

**Q.** Which PBM binding z-score does the source give for ACTATTAGTTGACTTCGGGCAACCGATACGACGC here?
**A.** 0.179

**Q.** For TAGCCTAGGGCATGGGCCAGTATACCACGCGAAC, which PBM binding z-score is on record?
**A.** -0.452

**Q.** AGTCAAAGTTCAGGACGAGGTAAGGTAAAGCACG was tested. Which PBM binding z-score did it give?
**A.** 2.4

**Q.** For TTACCAAGGTGAAGGTTGTTGATCCCTCTGTAGA, which PBM binding z-score is on record?
**A.** 0.381

**Q.** With TTACCACGGTGAGCTGAGGTCGTTGATCCAACTC as the sequence, how does the PBM binding z-score read?
**A.** 1.57

**Q.** For GCTAGTTGGTCAGTACAAGGTCACACACCGGTCG, which PBM binding z-score is on record?
**A.** 3.24

**Q.** With CAAACTAGGTCAAACGTCAAAGTCGAGCCAACCA as the sequence, how does the PBM binding z-score read?
**A.** 2.41

**Q.** Which PBM binding z-score does the source give for ATCTCTAGGTAAAGTTAAGTGAAAGATCGATAGA here?
**A.** 0.476

**Q.** How did the PBM binding z-score turn out when TGAATGATGTTATAAGATCAGGGAACGTTGCAAA was run?
**A.** -0.175

**Q.** Which PBM binding z-score does the source give for ATATGTAGGTTAGCTGGGGTCATACAGACTAGGC here?
**A.** 6.08

**Q.** With TCATACAGGTAATACAGGTGAAAGTCGGCATCTA as the sequence, how does the PBM binding z-score read?
**A.** 1.24

**Q.** How did the PBM binding z-score turn out when CCTACTGGGCCATCAGGGCATTGATATCAACGTT was run?
**A.** -0.589

**Q.** CGAACTAGGTCAGAACAGCACAGTGAAGGATGAT was tested. Which PBM binding z-score did it give?
**A.** 0.261

**Q.** Which PBM binding z-score does the source give for TCTTGTAGATCAACAGGAGGTTAAGAAGGATCGA here?
**A.** 0.575

**Q.** TCTCGGAGGACACGAAAGGTTAGAGCTCGACATC was tested. Which PBM binding z-score did it give?
**A.** 0.803

**Q.** Which PBM binding z-score does the source give for CCGAGTAGGTTACGGGGCATTCAGGCAACGGTGA here?
**A.** 0.208

**Q.** Which PBM binding z-score does the source give for CGTCAAAGTTCAAGGTAACCTAACAGAAAGCAGC here?
**A.** 3.96

**Q.** For CGTCCAAGGTCAGAGAGGTCTGTGAATGCCGAGT, which PBM binding z-score is on record?
**A.** 4.72

**Q.** TAGCCTAGGACATTCAGGGGCCAGTATAGAAAGC was tested. Which PBM binding z-score did it give?
**A.** -0.174

**Q.** How did the PBM binding z-score turn out when ATCGAAAGGACGAGGTGAGTATAGAGAAAGGGAA was run?
**A.** -0.203

**Q.** With CCTACTGAGCCAAGGTCATTGATCAGTCAAAGCA as the sequence, how does the PBM binding z-score read?
**A.** 3.63

**Q.** How did the PBM binding z-score turn out when GGAACGAGGGCAAAGTTGAGAGCATCTGTCGACG was run?
**A.** 1.55

**Q.** TTACCAAGGTGAGCTGAGGTCGTTTATCCAACTC was tested. Which PBM binding z-score did it give?
**A.** 4.32

**Q.** CCTAGCAGGCCAACCTGGGTCACTCAAGGCTTGA was tested. Which PBM binding z-score did it give?
**A.** 1.15

**Q.** With CTCGAAAGGTCGTGCTCTGGTGAGTATACCAAAC as the sequence, how does the PBM binding z-score read?
**A.** 3.19

**Q.** For AGAATGAGGTTACCAAAGATGAGGGAAACGCTTG, which PBM binding z-score is on record?
**A.** 1.03
